About 79,000 compounds went through this panel and 15% of them were active in at least one assay; those are over-represented in the sample as a whole. The source made the active and inactive calls. Cut-off read from the data, not from the text of the source: active = growth inhibition above about 70%; inactive = the rest.
Assays:
[1] = NCI Yeast Anticancer Drug Screen. Data for the rad52 strain (AID 147);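 note: 0% = growth of vehicle-treated control cultures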; details: S. cerevisiae rad52 mutant growth inhibition, hits give high values
Method in brief: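 Growth of repair-deficient yeast cells was compared between compound-treated and vehicle-treated cultures to give percent inhibition.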

[2] = NCI Yeast Anticancer Drug Screen. Data for the wt1 strain (AID 149);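 note: 0% = growth of vehicle-treated wt1 cultures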; details: S. cerevisiae wt1 strain (SPY 50644) growth inhibition, hits give high values
Method in brief: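 The wt1 strain was treated with compounds, and growth was compared with vehicle-treated cultures to give inhibition.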

[3] = NCI Yeast Anticancer Drug Screen. Data for the rad50EPP+ strain (AID 151);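 note: 0% = growth of vehicle-treated control cultures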; details: S. cerevisiae rad50 mutant strain, hits give high values
Method in brief: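 Measured: growth inhibition of rad50EPP+ yeast. Reference: vehicle-treated controls. Screen uses strains with defined genetic alterations in DNA damage repair or cell cycle control.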

[4] = NCI Yeast Anticancer Drug Screen. Data for the rad50 strain (AID 155);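 note: 0% = growth of vehicle-only cultures of the same strain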; details: S. cerevisiae rad50 strain growth inhibition, hits give high values
Method in brief: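 Cells are treated with compound, grown, and their growth is then scored against vehicle-only cultures of the same repair-deficient yeast strain.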

[5] = NCI Yeast Anticancer Drug Screen. Data for the mec2-1 strain (AID 157); details: S. cerevisiae mec2-1 strain, hits give high values
Method in brief: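 Compounds were applied to mec2-1 yeast cells. Their growth was then compared with that of vehicle-treated cultures to give growth inhibition.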

[6] = NCI Yeast Anticancer Drug Screen. Data for the sgs1 mgt1 strain (AID 161);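 note: 0% = growth of cultures given vehicle only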; details: S. cerevisiae sgs1 mgt1 strain, hits give high values
Method in brief: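 This yeast growth screen uses a strain with defined DNA-repair lesions; compound-treated growth is compared with vehicle-treated growth.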

[7] = NCI Yeast Anticancer Drug Screen. Data for the CLN2oe strain (AID 163);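 note: 0% = growth of vehicle-only control cultures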; details: S. cerevisiae CLN2oe strain, hits give high values
Method in brief: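 Cells of an engineered yeast line with disturbed cell-cycle regulation are treated with compound. Inhibition of growth is then calculated relative to the vehicle-treated reference.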

[8] = NCI Yeast Anticancer Drug Screen. Data for the cln2 rad14 strain (AID 165);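 note: 0% = growth equal to vehicle treated cultures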; details: S. cerevisiae cln2 rad14 strain, hits give high values
Method in brief: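 Strain: cln2 rad14 yeast, altered in cell cycle control and DNA damage repair. Read-out: growth inhibition vs vehicle.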

[9] = NCI Yeast Anticancer Drug Screen. Data for the bub3 strain (AID 167); details: S. cerevisiae bub3 mutant strain, hits give high values
Method in brief: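 Part of a panel of yeast mutants defective in DNA damage repair or cell cycle regulation. Each strain is grown with compound, and inhibition is calculated relative to solvent-treated cultures.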

[10] = NCI Yeast Anticancer Drug Screen. Data for the wt2 strain (AID 169);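 note: 0% = growth of vehicle-treated yeast cultures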; details: S. cerevisiae wt2 strain growth inhibition, hits give high values
Method in brief: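 Growth of compound-treated yeast is measured and expressed as inhibition relative to vehicle-only controls.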

[11] = NCI Yeast Anticancer Drug Screen. Data for the sgs1 strain (AID 173);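 note: 0% = growth of vehicle-only control cultures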; details: S. cerevisiae sgs1 mutant, hits give high values
Method in brief: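 Strain with an altered DNA repair or cell cycle pathway exposed to compound. Growth then measured. Value = inhibition versus vehicle control.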

[12] = NCI Yeast Anticancer Drug Screen. Data for the mgt1 strain (AID 153); details: S. cerevisiae mgt1 mutant growth inhibition, hits give high values
Method in brief: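 Compounds were applied to mgt1 mutant yeast, and growth was then compared against vehicle-treated control cultures to give percent inhibition.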

[13] = NCI Yeast Anticancer Drug Screen. Data for the rad14 strain (AID 159);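 note: 0% = growth of vehicle-treated control cultures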; details: S. cerevisiae rad14 strain growth inhibition, hits give high values
Method in brief: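 Readout: yeast growth inhibition, referenced to vehicle-only cultures. Strain bears a defined alteration in DNA damage repair.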

[14] = NCI Yeast Anticancer Drug Screen. Data for the mlh1 strain (AID 171);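 note: 0% = growth of vehicle-treated control cultures of the same strain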; details: S. cerevisiae mlh1 strain growth inhibition, hits give high values
Method in brief: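 Test agents were incubated with yeast bearing a defined DNA damage repair or cell cycle control alteration; values are growth inhibition normalised to vehicle-treated cultures.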

[15] = NCI Yeast Anticancer Drug Screen. Data for the mlh1 rad18 strain (AID 175); details: S. cerevisiae mlh1 rad18 strain growth inhibition, hits give high values
Method in brief: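 A repair-deficient yeast strain is exposed to test compound, and growth is scored relative to vehicle-treated controls.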

[16] = NCI Yeast Anticancer Drug Screen. Data for the rad18 strain (AID 177); details: S. cerevisiae rad18 mutant growth inhibition, hits give high values
Method in brief: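 DNA-repair-defective yeast; compound treatment; growth inhibition scored against vehicle.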

[17] = at 5.0 µM (retest, dose inferred, filed as 0.5)
[18] = at 50.0 µM (retest, dose inferred, filed as 5.0)

Measured: growth inhibition

O=C(O)C1CCCCC1c1c2ccc(=O)c(O)c-2oc2c(O)c(O)ccc12 (stereo unspecified)
active: [1]; at 100.0 µM 79% | [2]; at 100.0 µM 82% | [4]; [18] 77% | [4]; at 50.0 µM 77.8% | [4]; at 100.0 µM 77% | [5]; [18] 80% | [5]; at 50.0 µM 82.1% | [5]; at 100.0 µM 85% | [6]; [18] 80% | [7]; at 100.0 µM 86% | [8]; [18] 74% | [9]; at 33.0 µM 72% | [9]; [18] 80% | [9]; at 50.0 µM 87.2% | [9]; at 100.0 µM 86% | [10]; at 100.0 µM 73% | [11]; at 100.0 µM 74%
inactive: [1]; at 1.2 µM -18% | [1]; at 3.7 µM -26% | [1]; at 11.0 µM -20% | [1]; at 33.0 µM 24% | [2]; at 1.2 µM -17% | [2]; at 3.7 µM -11% | [2]; at 11.0 µM -3% | [2]; at 33.0 µM 32% | [3]; at 1.2 µM -9% | [3]; at 3.7 µM 0% | [3]; at 11.0 µM -24% | [3]; at 33.0 µM -39% | [3]; at 100.0 µM -48% | [4]; at 1.2 µM -12% | [4]; at 3.7 µM -22% | [4]; [17] 9% | [4]; at 11.0 µM -16% | [4]; at 33.0 µM 28% | [5]; at 1.2 µM -38% | [5]; at 3.7 µM -32% | [5]; [17] -7% | [5]; at 11.0 µM -13% | [5]; at 33.0 µM 46% | [6]; [17] 7% | [6]; at 50.0 µM 59.4% | [7]; at 1.2 µM 15% | [7]; at 3.7 µM 28% | [7]; at 11.0 µM 23% | [7]; at 33.0 µM 67% | [8]; [17] -21% | [8]; at 50.0 µM 56.2% | [9]; at 1.2 µM 0% | [9]; at 3.7 µM 6% | [9]; [17] -7% | [9]; at 11.0 µM 12% | [10]; at 1.2 µM -32% | [10]; at 3.7 µM -23% | [10]; at 11.0 µM -25% | [10]; at 33.0 µM 13% | [11]; at 1.2 µM -11% | [11]; at 3.7 µM -20% | [11]; at 11.0 µM -16% | [11]; at 33.0 µM 33%

COc1cc(C2c3cc4c(cc3OC(Nc3ccccc3)C2C)OCO4)cc(OC)c1O (stereo unspecified)
active: [1]; at 100.0 µM 86% | [4]; at 50.0 µM 77% | [4]; at 100.0 µM 86% | [5]; [18] 78% | [15]; [18] 99% | [15]; at 50.0 µM 92.5% | [16]; at 100.0 µM 92%
inactive: [1]; at 1.2 µM 1% | [1]; at 3.7 µM 2% | [1]; at 11.0 µM 0% | [1]; at 33.0 µM 2% | [2]; at 1.2 µM 1% | [2]; at 3.7 µM -1% | [2]; at 11.0 µM 2% | [2]; at 33.0 µM 0% | [2]; at 100.0 µM 30% | [12]; at 1.2 µM -1% | [12]; at 3.7 µM -3% | [12]; at 11.0 µM -3% | [12]; at 33.0 µM 15% | [12]; at 100.0 µM 38% | [4]; at 1.2 µM 2% | [4]; at 3.7 µM 2% | [4]; [17] -3% | [4]; at 11.0 µM 2% | [4]; at 33.0 µM 2% | [4]; [18] 64% | [5]; at 1.2 µM 0% | [5]; at 3.7 µM 1% | [5]; [17] -5% | [5]; at 11.0 µM 1% | [5]; at 33.0 µM 1% | [5]; at 50.0 µM 36.1% | [5]; at 100.0 µM 67% | [13]; at 1.2 µM 1% | [13]; at 3.7 µM 1% | [13]; at 11.0 µM 4% | [13]; at 33.0 µM 5% | [13]; at 100.0 µM 51% | [6]; [17] -3% | [6]; [18] 6% | [6]; at 50.0 µM 58.7% | [8]; [17] 3% | [8]; [18] 52% | [8]; at 50.0 µM 6.9% | [9]; at 1.2 µM -1% | [9]; at 3.7 µM -5% | [9]; [17] 11% | [9]; at 11.0 µM -1% | [9]; at 33.0 µM 0% | [9]; [18] 51% | [9]; at 50.0 µM 43.8% | [9]; at 100.0 µM 41% | [10]; at 1.2 µM -1% | [10]; at 3.7 µM -2% | [10]; at 11.0 µM -1% | [10]; at 33.0 µM 0% | [10]; at 100.0 µM 68% | [14]; at 1.2 µM -3% | [14]; at 3.7 µM -1% | [14]; at 11.0 µM 0% | [14]; at 33.0 µM -3% | [14]; at 100.0 µM 61% | [11]; at 1.2 µM -1% | [11]; at 3.7 µM 0% | [11]; at 11.0 µM 0% | [11]; at 33.0 µM 2% | [11]; at 100.0 µM 65% | [15]; [17] -1% | [16]; at 1.2 µM 0% | [16]; at 3.7 µM -1% | [16]; at 11.0 µM -7% | [16]; at 33.0 µM 1%

NCCNc1ccc(NCCN)c2c1C(=O)c1c(O)ccc(O)c1C2=O
inactive: [1]; at 1.2 µM 24% | [1]; at 100.0 µM 63% | [2]; at 1.2 µM 0% | [2]; at 3.7 µM 9% | [2]; at 11.0 µM 7% | [3]; at 1.2 µM 30% | [3]; at 3.7 µM 62% | [3]; at 100.0 µM 66% | [4]; at 1.2 µM 20% | [4]; at 50.0 µM 29.6% | [4]; at 100.0 µM 65% | [5]; at 1.2 µM -10% | [5]; at 3.7 µM 18% | [5]; [17] 14% | [5]; at 11.0 µM 13% | [5]; at 50.0 µM 67.5% | [5]; at 100.0 µM 68% | [6]; [17] 17% | [6]; at 50.0 µM 65% | [7]; at 1.2 µM 28% | [7]; at 3.7 µM 20% | [7]; at 11.0 µM 32% | [7]; at 100.0 µM 52% | [8]; [17] 21% | [8]; at 50.0 µM 64.5% | [9]; at 1.2 µM 0% | [9]; at 3.7 µM 23% | [9]; [17] 11% | [9]; at 11.0 µM 5% | [9]; at 50.0 µM 60% | [9]; at 100.0 µM 62% | [10]; at 1.2 µM -15% | [10]; at 3.7 µM 2% | [10]; at 11.0 µM 44% | [10]; at 100.0 µM 52% | [11]; at 1.2 µM 11% | [11]; at 3.7 µM 42% | [11]; at 11.0 µM 40% | [11]; at 100.0 µM 63% | [15]; [17] 14% | [15]; at 50.0 µM 46% | [16]; at 1.2 µM 4% | [16]; at 3.7 µM 18% | [16]; at 11.0 µM 8% | [16]; at 100.0 µM 61%
active: [1]; at 3.7 µM 83% | [1]; at 11.0 µM 88% | [1]; at 33.0 µM 85% | [2]; at 33.0 µM 82% | [2]; at 100.0 µM 76% | [3]; at 11.0 µM 82% | [3]; at 33.0 µM 87% | [4]; at 3.7 µM 78% | [4]; [17] 73% | [4]; at 11.0 µM 87% | [4]; at 33.0 µM 85% | [4]; [18] 84% | [5]; at 33.0 µM 87% | [5]; [18] 84% | [6]; [18] 77% | [7]; at 33.0 µM 82% | [8]; [18] 77% | [9]; at 33.0 µM 85% | [9]; [18] 70% | [10]; at 33.0 µM 80% | [11]; at 33.0 µM 86% | [15]; [18] 82% | [16]; at 33.0 µM 85%

From PubChem BioAssay (NCI)
